The values that follow come from PubChem BioAssay (NCATS).

The list shows a part of the results. Inconclusive results are not listed. Activity calls are given as the source filed them. Calls follow the shape of the full dose curve.
% is scaled to controls: 0 for no effect and ±100 for the full control effect; potency is read from the fitted curve at half-maximal effect.

The target of the assay is Polyprotein P1234 (Chikungunya virus (strain S27-African prototype)) (UniProt Q8JUX6). Kind of assay: Selectivity profile for inhibitors of NSP2Pro chikungunya virus (CHIKV): Full length NSP2 enzyme counterscreen (CHIKV-NSP2) (AID 1964101). Also: nearly all actives have a fitted effect of over 65% in size. The following applies: Full-length CHIKV NSP2 protease enzymatic counterscreen; series mostly up to 50.7 µM; activity change, negative = inhibition: at the top concentration. An excerpt: PI: Natalia J. Martinez Ph.D.
Sequence of Polyprotein P1234 (Chikungunya virus (strain S27-African prototype)) (Q8JUX6 whole entry, looked up): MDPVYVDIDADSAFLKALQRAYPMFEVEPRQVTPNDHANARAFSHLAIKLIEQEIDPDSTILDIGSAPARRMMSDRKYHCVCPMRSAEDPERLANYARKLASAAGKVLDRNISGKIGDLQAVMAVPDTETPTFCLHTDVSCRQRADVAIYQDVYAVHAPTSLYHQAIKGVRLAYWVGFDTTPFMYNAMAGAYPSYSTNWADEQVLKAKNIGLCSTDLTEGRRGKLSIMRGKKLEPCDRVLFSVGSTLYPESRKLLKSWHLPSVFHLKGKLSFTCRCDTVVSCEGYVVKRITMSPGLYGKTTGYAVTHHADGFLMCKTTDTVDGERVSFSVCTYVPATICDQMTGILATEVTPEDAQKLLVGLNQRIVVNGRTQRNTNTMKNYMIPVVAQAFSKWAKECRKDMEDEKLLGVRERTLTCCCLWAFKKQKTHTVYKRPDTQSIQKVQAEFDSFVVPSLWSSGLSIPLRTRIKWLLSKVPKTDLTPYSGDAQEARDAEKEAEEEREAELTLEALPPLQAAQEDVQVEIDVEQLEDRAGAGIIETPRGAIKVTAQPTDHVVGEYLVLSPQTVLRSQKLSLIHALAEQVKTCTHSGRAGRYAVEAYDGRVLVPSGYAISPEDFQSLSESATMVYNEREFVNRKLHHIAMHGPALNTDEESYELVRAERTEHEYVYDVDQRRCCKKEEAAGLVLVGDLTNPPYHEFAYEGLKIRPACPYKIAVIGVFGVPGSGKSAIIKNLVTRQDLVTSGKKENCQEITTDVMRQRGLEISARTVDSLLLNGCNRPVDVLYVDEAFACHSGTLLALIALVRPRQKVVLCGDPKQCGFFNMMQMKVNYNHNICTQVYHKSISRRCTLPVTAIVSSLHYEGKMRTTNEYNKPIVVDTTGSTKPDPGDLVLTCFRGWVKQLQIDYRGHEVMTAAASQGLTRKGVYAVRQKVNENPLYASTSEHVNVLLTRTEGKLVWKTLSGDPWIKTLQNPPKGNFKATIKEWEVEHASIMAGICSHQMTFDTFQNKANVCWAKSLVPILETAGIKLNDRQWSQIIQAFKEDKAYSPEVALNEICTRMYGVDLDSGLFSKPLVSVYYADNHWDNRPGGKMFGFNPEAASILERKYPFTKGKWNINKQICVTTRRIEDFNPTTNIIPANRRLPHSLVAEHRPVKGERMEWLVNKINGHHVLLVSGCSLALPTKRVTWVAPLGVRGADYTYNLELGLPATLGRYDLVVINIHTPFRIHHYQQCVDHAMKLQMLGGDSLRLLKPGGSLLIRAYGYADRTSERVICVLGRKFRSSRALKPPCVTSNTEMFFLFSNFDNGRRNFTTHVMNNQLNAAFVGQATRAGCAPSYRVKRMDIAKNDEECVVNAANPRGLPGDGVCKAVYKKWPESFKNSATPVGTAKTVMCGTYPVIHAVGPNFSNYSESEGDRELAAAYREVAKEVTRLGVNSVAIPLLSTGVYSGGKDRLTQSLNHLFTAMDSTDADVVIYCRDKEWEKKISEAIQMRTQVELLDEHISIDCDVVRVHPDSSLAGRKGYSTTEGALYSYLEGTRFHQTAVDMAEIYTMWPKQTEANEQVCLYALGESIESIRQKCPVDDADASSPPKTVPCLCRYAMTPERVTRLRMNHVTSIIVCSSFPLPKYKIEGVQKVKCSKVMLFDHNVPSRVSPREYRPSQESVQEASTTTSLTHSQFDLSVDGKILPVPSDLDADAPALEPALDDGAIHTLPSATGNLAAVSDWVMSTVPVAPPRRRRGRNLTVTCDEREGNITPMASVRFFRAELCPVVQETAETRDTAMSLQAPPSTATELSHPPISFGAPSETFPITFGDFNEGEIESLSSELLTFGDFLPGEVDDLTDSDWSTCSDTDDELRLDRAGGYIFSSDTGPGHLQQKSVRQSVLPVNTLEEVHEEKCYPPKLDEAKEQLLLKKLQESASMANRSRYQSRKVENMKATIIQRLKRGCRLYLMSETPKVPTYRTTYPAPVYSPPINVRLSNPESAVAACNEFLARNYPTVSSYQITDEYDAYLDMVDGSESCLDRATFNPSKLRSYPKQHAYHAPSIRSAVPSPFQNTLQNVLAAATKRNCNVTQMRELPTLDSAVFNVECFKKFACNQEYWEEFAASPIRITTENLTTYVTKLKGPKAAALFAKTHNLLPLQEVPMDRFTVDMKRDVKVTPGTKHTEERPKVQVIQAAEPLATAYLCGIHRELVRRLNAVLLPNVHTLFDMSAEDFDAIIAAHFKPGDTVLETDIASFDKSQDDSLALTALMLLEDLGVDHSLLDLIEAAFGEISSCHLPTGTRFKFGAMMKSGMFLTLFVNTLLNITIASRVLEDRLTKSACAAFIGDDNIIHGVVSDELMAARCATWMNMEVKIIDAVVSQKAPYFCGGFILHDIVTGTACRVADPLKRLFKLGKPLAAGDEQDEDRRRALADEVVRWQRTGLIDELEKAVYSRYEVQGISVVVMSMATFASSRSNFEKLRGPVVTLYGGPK
National Center for Advancing Translational Sciences (NCATS),
National Institute of Health (NIH), Rockville, Maryland
Chikungunya virus (CHIKV) is a mosquito-borne RNA virus that has emerged as one of the most important global arboviral threats in the last decade. Although the first CHIKV vaccine has recently been FDA approved for use in healthy adults at increased risk, to date, there are no available antiviral drugs for CHIKV infection. CHIKV nsP2 protease plays a crucial role in the processing of the viral polypeptide precursor to release enzymes required for viral replication, thus making it a promising drug target for antiviral discovery. Here, we established a high-throughput pipeline to identify small molecule inhibitors of nsP2 proteolytic activity. The pipeline is composed of a suite of 1,536-well in vitro assays to support quantitative high-throughput (qHTS) screening campaigns. Specifically, we developed a fluorescence resonance energy transfer (FRET)-based assay using a fluorogenic peptide substrate encompassing an endogenous cleavage site and purified recombinant protease domain (nsP2pro). Using this assay, we interrogated ~37,000 small molecules, including those in drug repurposing libraries as well as chemically diverse and medicinal chemistry-friendly compounds. Hits were selected for follow-up validation against full-length nsP2 and an additional peptide. FRET-based 1,536-well assays for papain, hepatitis C virus NS3-4A, and human furin proteases were implemented to characterize compound selectivity. […] Novel compounds were identified to be potential nsP2 inhibitors and molecular docking analyses were performed to explain the binding mode of selected hits. In vitro antiviral activity was evaluated for a subset of compounds using a high-throughput CHIKV infection assay. To our knowledge, the pipeline presented here is unprecedented for CHIKV antiviral discovery research.
PROTOCOL TABLE (as described by Inglese J, Shamu CE and Guy RK. 2007)
SEQUENCE No. (e.g., 1, 2, 3, etc.); […] (e.g., Cells, Incubation, Reagent, etc.); VALUE; DESCRIPTION.
1; Control / Compound; 20 nL; Echo 655 acoustic dispenser, Greiner 1536-well solid bottom black plate.
2; Enzyme; 4 uL; BioRAPTR FRD liquid dispenser (Beckman Coulter).
3; Incubation; 15 min; room temperature.
4; Reagent; 4 uL; 2.5 uM Peptide 2 substrate.
5; Incubation; 1 hr; room temperature.
6; Detection; Fluorescence; WiewLux microplate reader (PerkinElmer), 525 nm excitation, 598/25 nm emission.
NOTES (numbers refer to sequence numbers above).
1. Briefly, 20 nL DMSO, positive control ZnAc (20nM final concentration), and test compounds were transferred into a 1,536-well solid bottom black plate (789176-F, Greiner One) via Echo 655 acoustic dispenser (Beckman Coulter). For primary screens, compounds were tested at 7 concentrations, 1:3 dilution points ranging from 25 uM to 34 nM. Follow-up confirmatory screens were carried out at 11 concentrations, 1:3 dilution points from 25 uM to 0.42 nM.
2. Four uL NSP2 full length enzyme mix (150 nM final concentration) in 10 mM Tris-HCl pH 8.0 with 0.01% Tween 20 assay buffer was dispensed into the plate using a BioRAPTR FRD liquid dispenser (Beckman Coulter).
3. The plate was incubated at room temperature (protected from light) for 15 min
4. Four microliter of peptide 2 substrate (2.5 uM final concentration) in assay buffer was added to the plate.
5. After 1 hour, plates were immediately read on a ViewLux high-throughput CCD imager (Exposure = 10 sec, Gain = High, Speed = Slow, Binning = 2X). The above assay was also incorporated in the NCATS HTS facility41, which allowed for robotic liquid and compound dispensing, microplate handling, and fluorescence reading.
Inglese J, Shamu CE and Guy RK, Reporting data from high throughput screening of small molecule libraries, Nature Chemical Biology, 2007, 3(8): 438-441. doi.org/10.1038/nchembio0807-438.
On the technique in general: A counterscreen serves to expose hits that act by an unwanted route or on another target.
`Cn1nnnc1Sc1ncnc2n[nH]c(-c3cccc(S(C)(=O)=O)c3)c12`: the Potency was 15.8 µM (active).

Take `CO[C@]1(NC(=O)CSC(F)F)C(=O)N2C(C(=O)O)=C(CSc3nnnn3CCO)CO[C@H]21`: the “activity change, negative = inhibition” value is -12.8% (inactive).

Take `C=CC(=O)c1ccc2ccccc2c1`: the Potency was 11.6 µM (active).

Consider `CCC(C)C(=O)OC1C(C)C2(O)C(C=C(CO)CC3(O)C(=O)C(C)=CC32)C2C(C)(C)C12OC(=O)C(C)C` (centres undefined), for which the “activity change, negative = inhibition” value is -7.57% [at 17.3 µM] (inactive).

For the compound `C[C@@H]1C[C@@H](O)[C@@]23CO[C@]2(CO)C[C@@H](O)CC3[C@@]12CC(c1ccoc1)OC2=O` (some centres undefined), the “activity change, negative = inhibition” value was 4.95% [at 33.5 µM] (inactive).

Take `COC([CH2][Hg])CNC(=O)c1ccccc1OCC(=O)O` (centres undefined): the Potency is 18.3 µM (active).

In the case of `CCOc1ccc(N(Cc2ccccc2)C(=O)c2nc(S(C)(=O)=O)ncc2Cl)cc1`, the Potency was 14.6 µM (active).

As for `Oc1ccc(OC2CCCCO2)cc1` (centres undefined), the “activity change, negative = inhibition” value is -1.39% (inactive).

`N#CSc1cc(SC#N)c(N)nc1N`: the Potency is 1.03 µM (active).
